Bioassay records deposited in PubChem BioAssay by Broad Institute.
C diff growth – C. difficile growth inhibitors, primary screen, HTS. growth activity, negative = inhibition, % at 16 µg/mL (by protocol). actives 0.25% (n = 86,000). Clostridium difficile clinical isolate growth, OD600, 24 h; active compounds read low;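 active means mean growth activity at or below -80% and every replicate also at or below -80%; inconclusive means mean at or below -80% but some replicate above -80%; inactive means mean growth activity above -80%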;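 further: 0% = DMSO wells and -100% = levofloxacin 16 µg/mL wells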
Pf Dd2 growth – P. falciparum Dd2 growth inhibitors, primary screen, SYBR Green fluorescence, single dose replicates. 72 h; active compounds read low. actives 2.3% (n = 94,000). activity change, % at 10 µM; in the data active means activity change below about -80%; inconclusive means no clear call, values can overlap the other calls
T cruzi growth-1 – T. cruzi intracellular proliferation inhibitors, primary screen, cell-based, beta-gal Tulahuen parasites, NIH3T3 host, luminescence; T. cruzi beta-gal in NIH3T3, GalScreen luminescence, 90 h; inhibition, % at 8.34 µM; actives 5.9% (n = 77,000); AID 624255, 2012;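 active means mean inhibition above about 93%, with at least 55% of replicates each passing it, limit read from the data, passing the limit was not always enough; inconclusive means only one of those two conditions holds; inactive means neither condition holds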
T cruzi growth-2 – T. cruzi intracellular proliferation inhibitors, confirmation, cell-based, NIH3T3 host, beta-gal parasite, luminescence, cherry-pick. shares compounds with T cruzi growth-1. actives 72% (n = 5,600). T. cruzi beta-gal in NIH3T3, GalScreen luminescence, 90 h. inhibition, % at 8.35 µM;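 active means mean replicate inhibition above about 95% and at least 55% of replicates individually reaching it, limit read from the data; inconclusive means only one of the two criteria is met; inactive means neither criterion is met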
T cruzi growth-3 – inhibitors of intracellular T. cruzi replication, confirmation, NIH3T3 host cells, beta-gal parasites, cherry-pick, set 2 | shares compounds with T cruzi growth-1 | T. cruzi beta-gal in NIH3T3, GalScreen luminescence, 90 h | inhibition, % at 2.09 µM | actives 21% (n = 5,600) | AID 651740, 2012;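 active means mean inhibition above about 95%, with at least 55% of replicates also reaching it, limit read from the data; inconclusive means meets just one of the two conditions; inactive means meets neither condition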;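 further: plate controls were neutral control median for no effect and positive control median for full effect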
NIH3T3 tox – cytotoxicity in mouse NIH/3T3 fibroblasts, confirmation, cytotoxicity control for T. cruzi proliferation inhibitor project, cell-based, cherry-pick, single point. AID 651742, 2012. shares compounds with T cruzi growth-1. NIH/3T3 viability, CellTiter-Glo ATP luminescence, 90 h. actives 14% (n = 5,600). cytotoxicity (signal decrease), % at 8.35 µM;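 active means mean signal decrease across replicates above about 35% based on untreated-well scatter, with enough replicates individually passing, limit read from the data; inconclusive means no rule stated though some were filed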;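 further: 0% = median of neutral control wells and 100% = median of positive control wells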
3T3 cytotox 2 – NIH/3T3 fibroblast cytotoxicity, confirmation, cytotoxicity control, cell-based, cherry-pick, single point, set 2; AID 651744, 2012; inhibition, % at 24.9 µM; NIH/3T3 viability, CellTiter-Glo ATP luminescence, 90 h; actives 56% (n = 5,600); shares compounds with T cruzi growth-1;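 active means mean loss of cell viability signal at or above a set limit, and enough replicates individually reaching it; inconclusive means meets only the mean limit or only the replicate share; inactive means meets neither condition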;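 further: 0% = median of neutral control wells and 100% = median of positive control wells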
Starred values were filed as active, the others as inactive; ? = inconclusive; . = no result given. The list is not random: actives were taken first. Their share in the collection is about 6.8%.

SMILES	C diff growth	Pf Dd2 growth	T cruzi growth-1	T cruzi growth-2	T cruzi growth-3	NIH3T3 tox	3T3 cytotox 2
COCC#Cc1ccc2c(c1)O[C@H](CN(C)Cc1ccccc1)[C@H](C)CN([C@@H](C)CO)S2(=O)=O	2	-32	48	.	.	.	.
COc1ccccc1S(=O)(=O)N[C@@H]1CC[C@@H](CCNC(=O)C2CCOCC2)O[C@H]1CO	-1	6	-58	.	.	.	.
COc1ccccc1C(=O)Nc1ccc2c(c1)OC[C@H](C)N(C)C[C@@H](C)[C@@H](OC)CN(C)C2=O	.	-6	60	.	.	.	.
C/C=C/c1ccc2c(c1)O[C@H](CN(C)Cc1ccccc1)[C@@H](C)CN([C@H](C)CO)S2(=O)=O	7	-26	86	.	.	.	.
CO[C@H]1CN(C)C(=O)c2ccc(NC(=O)C3CC3)cc2OC[C@@H](C)N(CC2CCOCC2)C[C@@H]1C	-4	-5	17	.	.	.	.
C[C@H]1CN([C@@H](C)CO)S(=O)(=O)c2ccc(-c3cccc(F)c3)cc2O[C@H]1CN(C)S(=O)(=O)c1ccc(F)cc1	7	-54	118*	99*	108*	26	52*
COc1ccc(CN(C)C[C@H]2OCCCC[C@H](C)Oc3ccc(NC(=O)C4CCCCC4)cc3C(=O)N([C@H](C)CO)C[C@H]2C)cc1	.	-53	107*	73	35	5	26*
CO[C@H]1CN(C)C(=O)c2cc(NC(=O)c3cccc(F)c3)ccc2OC[C@@H](C)NC[C@H]1C	.	29	-69	.	.	.	.
COCC(=O)N1CCCCN2[C@H](CO)[C@H](c3ccc(-c4ccc(C)cc4)cc3)[C@H]2C1	-8	0	102*	78	-4	-7	29*
CC(C)NC(=O)N1CCCCN2[C@H](C1)[C@H](c1ccc(C#CC3CC3)cc1)[C@@H]2CO	14	0	36	.	.	.	.
O=S(=O)(c1ccccc1F)N1CC[C@@H]2[C@H]1c1cc(-c3ccccc3)ccc1N[C@@H]2CO	32	-51	87	.	.	.	.
C[C@H]1CN([C@@H](C)CO)C(=O)Cc2cc(NS(=O)(=O)c3ccc(F)cc3)ccc2O[C@H]1CN(C)Cc1ccccc1	-13	-42	100*	99*	24	-8	28
C[C@@H]1CN([C@@H](C)CO)C(=O)Cc2cc(NC(=O)Cn3cnnn3)ccc2O[C@@H]1CN(C)S(=O)(=O)c1ccc(F)cc1	-5	4	20	.	.	.	.
C[C@H](CO)N1C[C@H](C)[C@H](CN(C)S(=O)(=O)c2ccc(F)cc2)Oc2ccc(NC(=O)Cc3cn(C)c4ccccc34)cc2C1=O	7	-58	76	.	.	.	.
O=C(C[C@H]1C[C@@H]2c3cc(NC(=O)Nc4ccccc4F)ccc3O[C@@H]2[C@H](CO)O1)NCCc1ccccc1	4	-26	16	.	.	.	.
COc1ccccc1NC(=O)N1CCCCN2[C@H](CO)[C@@H](c3ccc(C#CC4CC4)cc3)[C@@H]2C1	13	-45	.	.	.	.	.
COCCN(C[C@@H]1N[C@@H](CO)[C@H]1c1ccc(-c2cccc(F)c2)cc1)C(C)=O	-3	8	?	27	-3	-12	14
CC(C)CC#Cc1cnc2c(c1)C(=O)N([C@H](C)CO)C[C@H](C)[C@@H](CN(C)Cc1ccc(F)cc1)O2	5	-30	48	.	.	.	.
C[C@@H]1CCCCO[C@@H](CN(C)C(=O)NC2CCCCC2)[C@@H](C)CN([C@H](C)CO)C(=O)c2cc(NC(=O)Nc3ccc(F)cc3)ccc2O1	14	26	67	.	.	.	.
O=C(C[C@H]1CC[C@H]2[C@@H](COC[C@@H](O)CN2Cc2ccc(Oc3ccccc3)cc2)O1)N1CCN(c2ccccc2)CC1	60	-76	127*	101*	57	-32	104*
